Results from PubChem BioAssay (NCI).
Compounds without any hit were thinned out: in the full panel of roughly 83,000, 20% have a hit.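 Single-dose data. Exposure time 48 hours. Values below 10 considered active.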 The source made the active and inactive calls.

Experiments:
Assay in all cases: NCI-60 one-dose screen, 48 h (100 = growth as untreated, 0 = no growth, -100 = all killed)
Details in all cases: 10 µM unless noted
NCI-H23 lung = test system: NCI-H23 lung
NCI-H226 lung = test system: NCI-H226 lung
NCI-H322M lung = test system: NCI-H322M lung
HOP-62 NSCLC = test system: HOP-62 NSCLC
NCI-H460 lung = test system: NCI-H460 lung
HOP-92 NSCLC = test system: HOP-92 NSCLC
NCI-H522 lung = test system: NCI-H522 lung
A549/ATCC NSCLC = test system: A549/ATCC NSCLC
786-0 renal = test system: 786-0 renal
COLO 205 colon = test system: COLO 205 colon
DU-145 prostate = test system: DU-145 prostate
K-562 leukemia = test system: K-562 leukemia
MALME-3M melanoma = test system: MALME-3M melanoma
MDA-MB-231 breast = test system: MDA-MB-231 breast
RXF 393 renal = test system: RXF 393 renal
SF-268 CNS = test system: SF-268 CNS
SF-295 CNS = test system: SF-295 CNS
SF-539 CNS = test system: SF-539 CNS
UACC-257 melanoma = test system: UACC-257 melanoma
M14 melanoma = test system: M14 melanoma

Measured: growth

CC/C(Cc1ccccc1)=C(\c1ccc(OCCN2CCCCCC2)cc1)c1ccc(OC(=O)NCc2ccccc2)cc1
inactive: NCI-H23 lung 74.9% | NCI-H226 lung 90% | NCI-H322M lung 96.6% | HOP-62 NSCLC 82.8% | HOP-92 NSCLC 56% | NCI-H522 lung 84.7% | A549/ATCC NSCLC 64.4% | 786-0 renal 58.4% | DU-145 prostate 83.2% | MALME-3M melanoma 61.3% | MDA-MB-231 breast 74.4% | RXF 393 renal 77.4% | SF-268 CNS 77.3% | SF-295 CNS 107% | SF-539 CNS 79.7% | UACC-257 melanoma 77.6% | M14 melanoma 56.3%
active: NCI-H460 lung 5.51% | COLO 205 colon -24.2% | K-562 leukemia -11.8%

C[N+](C)(C/C=C/c1ccccc1)Cc1ccccc1
inactive: NCI-H23 lung 85.2% | NCI-H226 lung 93.1% | NCI-H322M lung 89.7% | HOP-62 NSCLC 96.7% | NCI-H460 lung 102% | HOP-92 NSCLC 104% | NCI-H522 lung 90.7% | A549/ATCC NSCLC 94.4% | 786-0 renal 99.1% | COLO 205 colon 104% | DU-145 prostate 102% | K-562 leukemia 110% | MALME-3M melanoma 86.8% | MDA-MB-231 breast 102% | RXF 393 renal 99.2% | SF-268 CNS 90.3% | SF-295 CNS 93.5% | SF-539 CNS 93.9% | UACC-257 melanoma 97.7% | M14 melanoma 85.6%

COc1cc2c3c(n(CCCCNCCCn4c5c(c6cc(OC)c(OC)cc6c4=O)C(=O)c4cc6c(cc4-5)OCO6)c(=O)c2cc1OC)-c1cc2c(cc1C3=O)OCO2
inactive: NCI-H23 lung 95.3% | NCI-H226 lung 106% | NCI-H322M lung 90.5% | HOP-62 NSCLC 90.5% | NCI-H460 lung 106% | HOP-92 NSCLC 87% | NCI-H522 lung 86.8% | A549/ATCC NSCLC 90.3% | 786-0 renal 109% | COLO 205 colon 103% | DU-145 prostate 99.1% | K-562 leukemia 85.7% | MALME-3M melanoma 81.8% | MDA-MB-231 breast 90.4% | RXF 393 renal 107% | SF-268 CNS 89.5% | SF-295 CNS 99.9% | SF-539 CNS 92.8% | UACC-257 melanoma 94.8% | M14 melanoma 96.3%

COc1cc(/C=N/Nc2ccccc2F)cc(OC)c1OC
inactive: NCI-H23 lung 101% | NCI-H226 lung 95.6% | NCI-H322M lung 91.3% | HOP-62 NSCLC 94.4% | NCI-H460 lung 101% | HOP-92 NSCLC 99.1% | NCI-H522 lung 68.7% | A549/ATCC NSCLC 95.5% | 786-0 renal 90.4% | COLO 205 colon 109% | DU-145 prostate 106% | K-562 leukemia 48.5% | MALME-3M melanoma 99% | MDA-MB-231 breast 81.5% | RXF 393 renal 123% | SF-268 CNS 83.2% | SF-295 CNS 98.1% | SF-539 CNS 99.3% | UACC-257 melanoma 116% | M14 melanoma 96.5%

N=C(N)c1ccc(-c2ccc(-c3ccc(Cl)cc3Cl)s2)cc1F
inactive: NCI-H23 lung 18.9% | NCI-H226 lung 93.2% | HOP-92 NSCLC 43% | RXF 393 renal 50.1% | UACC-257 melanoma 18.6%
active: NCI-H322M lung -43.8% | HOP-62 NSCLC -0.426% | NCI-H460 lung -72.4% | NCI-H522 lung -44.2% | A549/ATCC NSCLC -55.8% | 786-0 renal -78.8% | COLO 205 colon -47.2% | DU-145 prostate -82.4% | K-562 leukemia -22.6% | MALME-3M melanoma -2.93% | MDA-MB-231 breast -79.5% | SF-268 CNS 1.95% | SF-295 CNS -79.5% | SF-539 CNS -95.4% | M14 melanoma -15.1%

O=C1/C(=C/c2ccc(C(F)(F)F)cc2)COc2ccc(O)c(O)c21
active: HOP-62 NSCLC -36.7% | HOP-92 NSCLC -13.7% | NCI-H522 lung -50.3% | 786-0 renal -78.6% | K-562 leukemia 3.76% | MDA-MB-231 breast -10% | SF-268 CNS -0.987% | SF-539 CNS -83.9%
inactive: NCI-H23 lung 38% | NCI-H226 lung 81.1% | NCI-H322M lung 50.2% | NCI-H460 lung 25.8% | A549/ATCC NSCLC 54.2% | COLO 205 colon 12.3% | DU-145 prostate 16.1% | MALME-3M melanoma 23.6% | RXF 393 renal 24.5% | SF-295 CNS 85.8% | UACC-257 melanoma 25.3% | M14 melanoma 42.3%

CCOC(=O)NN1CC(O)=C(c2nc(-c3ccc(Br)cc3)cs2)C1=N
inactive: NCI-H23 lung 101% | NCI-H226 lung 105% | NCI-H322M lung 112% | HOP-62 NSCLC 106% | NCI-H460 lung 111% | HOP-92 NSCLC 97.3% | NCI-H522 lung 92.1% | A549/ATCC NSCLC 88.1% | 786-0 renal 111% | COLO 205 colon 112% | DU-145 prostate 105% | K-562 leukemia 78.4% | MALME-3M melanoma 112% | MDA-MB-231 breast 104% | RXF 393 renal 82.9% | SF-268 CNS 108% | SF-295 CNS 90.9% | SF-539 CNS 96.7% | UACC-257 melanoma 96.4% | M14 melanoma 156%

CC(C)CCC[C@@H](C)C1CCC2C3CCC4=C/C(=N/OCCN(C)C)CC[C@]4(C)C3CC[C@@]21C (stereo not given in full)
inactive: NCI-H23 lung 84.7% | NCI-H226 lung 95.8% | NCI-H322M lung 79.9% | HOP-62 NSCLC 80.5% | NCI-H460 lung 98.5% | HOP-92 NSCLC 50% | NCI-H522 lung 66.3% | A549/ATCC NSCLC 77.7% | 786-0 renal 76% | COLO 205 colon 98% | DU-145 prostate 91.7% | K-562 leukemia 73.6% | MALME-3M melanoma 91.2% | MDA-MB-231 breast 89.4% | RXF 393 renal 91.6% | SF-268 CNS 65.9% | SF-295 CNS 68.4% | SF-539 CNS 93.2% | UACC-257 melanoma 97.5% | M14 melanoma 93.3%

COc1ccc(-c2nnc(SCC(=O)Nc3ccc(/C(C)=N\O)cc3)n2-c2ccccc2)cc1OC
active: HOP-62 NSCLC -26.4% | HOP-92 NSCLC -8.56%
inactive: NCI-H23 lung 68.8% | NCI-H226 lung 81.9% | NCI-H322M lung 75.7% | NCI-H460 lung 102% | NCI-H522 lung 35.3% | A549/ATCC NSCLC 70.7% | 786-0 renal 64.5% | COLO 205 colon 99.1% | DU-145 prostate 88.3% | K-562 leukemia 105% | MALME-3M melanoma 61.8% | MDA-MB-231 breast 47.9% | RXF 393 renal 32.3% | SF-268 CNS 30.6% | SF-295 CNS 39.1% | SF-539 CNS 43% | UACC-257 melanoma 91.8% | M14 melanoma 89.9%

CC1(C)OC(=O)C(=Cc2cccc(Br)c2)C(=O)O1
inactive: NCI-H23 lung 103% | NCI-H226 lung 96.2% | NCI-H322M lung 113% | HOP-62 NSCLC 88.1% | NCI-H460 lung 105% | HOP-92 NSCLC 85.8% | NCI-H522 lung 77.5% | A549/ATCC NSCLC 87.9% | 786-0 renal 109% | COLO 205 colon 104% | DU-145 prostate 112% | K-562 leukemia 98.6% | MALME-3M melanoma 108% | MDA-MB-231 breast 107% | RXF 393 renal 96.4% | SF-268 CNS 102% | SF-295 CNS 102% | SF-539 CNS 108% | UACC-257 melanoma 85.8% | M14 melanoma 109%

COc1ccc(NC(=O)c2cccc(C3CCc4c(cc(OC)c(OC)c4OC)O3)c2)cc1 (stereo not given)
active: HOP-92 NSCLC -2.49% | K-562 leukemia 6.79%
inactive: NCI-H23 lung 52.1% | NCI-H226 lung 47.5% | NCI-H322M lung 53.9% | HOP-62 NSCLC 30.7% | NCI-H460 lung 18.2% | NCI-H522 lung 21.8% | A549/ATCC NSCLC 32.1% | 786-0 renal 26.1% | COLO 205 colon 41.3% | DU-145 prostate 63.2% | MALME-3M melanoma 41.7% | MDA-MB-231 breast 31% | RXF 393 renal 53% | SF-268 CNS 50.2% | SF-295 CNS 23.9% | SF-539 CNS 18.9% | UACC-257 melanoma 46.5% | M14 melanoma 28.2%

CCCC(O)Cn1ncc(C(=O)OCC)c1NC(=O)NCc1cccc(F)c1 (stereo not given)
inactive: NCI-H23 lung 91.2% | NCI-H226 lung 112% | NCI-H322M lung 93% | HOP-62 NSCLC 100% | NCI-H460 lung 107% | HOP-92 NSCLC 71.3% | NCI-H522 lung 58.6% | A549/ATCC NSCLC 88.4% | 786-0 renal 73.4% | COLO 205 colon 111% | DU-145 prostate 99.4% | K-562 leukemia 68.6% | MALME-3M melanoma 97.6% | MDA-MB-231 breast 103% | RXF 393 renal 120% | SF-268 CNS 98.4% | SF-295 CNS 93.3% | SF-539 CNS 94.8% | UACC-257 melanoma 85.2% | M14 melanoma 80.5%

O=C1C(Cl)=C(NCCN2CCOCC2)C(=O)c2ncccc21
active: NCI-H23 lung -41.8% | NCI-H226 lung -37.8% | NCI-H322M lung 1.09% | HOP-62 NSCLC -63% | NCI-H460 lung 0.786% | NCI-H522 lung -74% | A549/ATCC NSCLC -54.3% | COLO 205 colon -75.2% | DU-145 prostate -88.5% | K-562 leukemia -33.5% | MALME-3M melanoma -79.3% | RXF 393 renal -27.5% | SF-295 CNS -40.5% | SF-539 CNS -85.8% | UACC-257 melanoma -92.8% | M14 melanoma -85.9%
inactive: HOP-92 NSCLC 72.6% | 786-0 renal 18.1% | MDA-MB-231 breast 18.6% | SF-268 CNS 11%

COC(=O)c1c2c(n3ccc(C)cc13)C(=O)c1ccccc1C2=O
active: NCI-H460 lung 4.07% | A549/ATCC NSCLC -41.6%
inactive: NCI-H23 lung 50.9% | NCI-H226 lung 62.1% | NCI-H322M lung 22.1% | HOP-62 NSCLC 78.4% | HOP-92 NSCLC 76.7% | NCI-H522 lung 47.5% | 786-0 renal 80.3% | COLO 205 colon 42.5% | DU-145 prostate 75.2% | K-562 leukemia 60.8% | MALME-3M melanoma 62.2% | MDA-MB-231 breast 77.9% | RXF 393 renal 75.9% | SF-268 CNS 74.9% | SF-295 CNS 67.6% | SF-539 CNS 94.8% | UACC-257 melanoma 72.4% | M14 melanoma 63.5%
